# Experimental data as given in the supplement of paper PMC6555819.
# Key:
# Test in all cases: PBM binding z-score (relative to random genomic background probes); higher = stronger binding; sequences stand for … in GC…GCGATTGACAGCGTAGAATGAAGG
# [1] = system: RARb homodimer (NR concentration 270 nM)
# Procedure, shortened: (§1)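 Antibodies against each partner of ligand-free nuclear receptor dimers (one per run) detected binding on custom Agilent 4×180K protein-binding microarrays after 1 h incubation. The double-stranded probes had 34-nt variable regions carrying direct-repeat seeds, single-nucleotide variants, half-site ablations and random human genomic background sequences. Binding z-scores, from regression-normalized fluorescence, use the random background probes as reference.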
# [2] = system: RARg:RXRa (NR concentration 270 nM, RXRa partner concentration 90 nM)
# Procedure, shortened: as §1
# [3] = system: RARg homodimer (NR concentration 270 nM)
# Procedure, shortened: as §1
# [4] = system: RXRa DBDmut IVT, anti-RXR (DBD mutation: RXRa K156A/R161A, NR concentration 90 nM)
# Procedure, shortened: as §1
# [5] = system: RXRa homodimer (NR concentration 180 nM)
# Procedure, shortened: as §1
# [6] = system: THRa:RXRa (NR concentration 90 nM, RXRa partner concentration 90 nM)
# Procedure, shortened: as §1
# [7] = system: THRa homodimer (NR concentration 90 nM)
# Procedure, shortened: as §1
# [8] = system: VDR homodimer (NR concentration 270 nM)
# Procedure, shortened: as §1
Sequence,PBM binding z-score [1],PBM binding z-score [2],PBM binding z-score [3],PBM binding z-score [4],PBM binding z-score [5],PBM binding z-score [6],PBM binding z-score [7],PBM binding z-score [8]
CCTTACGGGTCACTGACAGATTATAGCATTTGGA,3.01,4.96,4.43,2.1,4.89,2.38,0.495,0.842
GCTTGCAGATCAAGGTTAAGAAAGACTAAGCTAA,-0.0263,0.321,0.141,-0.00088,0.55,1.16,-0.514,-0.323
GCGACTGGGGCAAAGCAGGTTACCCTAAGGTTGG,0.988,0.329,0.427,-0.421,0.394,2.85,0.12,-0.641
ATCGAAAGGTCGACGAGGGGAGTATACACCGTTT,2.53,4.16,4.01,1.29,4.27,2.18,-0.0563,0.446
CCTACTGGGCCAAACAGGTCATTGATGCCGATAA,2.13,1.56,1.36,0.175,1.38,1.39,0.0902,1.53
AGTCAAAGTTCACTAGGTAACGCAAGATTCAGCT,3.66,5.13,6.21,4.25,4.24,2.08,0.154,3.32
CCTCGGAGAACAACAGGAGGTCAGAGCTGCCAGA,2.85,1.99,1.83,0.121,1.86,2.02,0.641,0.996
AGAATGAGGTTATTAAGATCAGGCAATTGCGGTC,0.685,1.05,0.712,1.89,1.65,2.22,0.632,1.24
ATCTCTAGGTAACTAAGTTCAGTGAATGCCGAAC,1.92,1.03,0.956,1.16,0.699,1.67,0.66,2.04
TCTAGTTGGACACGGAGGTCACACACGACGGGTA,4.2,3.95,3.96,0.997,4.47,3.6,2.32,2.67
CGAACGAGGGCATGAGTTGATAGTAAATGCCGAT,0.956,1.48,1.7,2.41,1.09,1.33,-0.0333,1.98
TCTTGTAGATCAATAGAGGTTAAGAAAGTGCGCT,1.1,0.791,0.296,0.705,1.28,2.07,-0.31,0.3
CCTTACAGGTCACTCCAGGTTATAGCATCGGAGT,3.76,4.74,4.71,2.2,4.35,5.15,1.32,2.04
TCGAGTAGGTTAGTCGGGGCATTTAGCCAACATA,0.426,0.175,-0.0384,0.477,0.261,1.12,-0.042,0.418
